For two sequences, binding signal results are on record in publication PMC7862700, “An all-to-all approach to the identification of sequence-specific readers for epigenetic DNA modifications on cytosine”.

What all share (experiment): DAPPL (digital affinity profiling via proximity ligation, sequencing); 10 mM Tris-HCl pH 7.5, 50 mM NaCl, 1 mM DTT, 4% glycerol, room temperature, 30 min; GST-TFs on glutathione beads, 16-mer random dsDNA library, 0.1% formaldehyde crosslink after washing; high values mean tight binding
Holding throughout (settings): protein: recombinant; tags: N-terminal GST; dsDNA, one strand shown

For one assay, the target named is T1, ELK1 (Homo sapiens, UniProt P19419 1-428).
T1 sequence: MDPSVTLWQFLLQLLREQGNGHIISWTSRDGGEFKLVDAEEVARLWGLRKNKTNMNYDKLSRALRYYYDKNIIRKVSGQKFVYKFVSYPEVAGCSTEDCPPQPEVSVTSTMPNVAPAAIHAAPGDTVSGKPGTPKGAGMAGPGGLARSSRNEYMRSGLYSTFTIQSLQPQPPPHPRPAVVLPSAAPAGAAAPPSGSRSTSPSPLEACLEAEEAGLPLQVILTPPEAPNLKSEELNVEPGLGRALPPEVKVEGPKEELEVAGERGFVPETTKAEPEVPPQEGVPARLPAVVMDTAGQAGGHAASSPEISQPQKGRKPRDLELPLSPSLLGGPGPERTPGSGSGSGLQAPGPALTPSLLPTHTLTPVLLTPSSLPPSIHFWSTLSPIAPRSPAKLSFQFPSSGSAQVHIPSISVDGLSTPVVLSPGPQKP
The essentials:
(§1)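 A tag-only sample was pooled with DNA-barcoded human transcription factors that had been expressed in yeast as GST fusions and captured on glutathione beads. The pools were incubated for 30 min at room temperature with 200 nmole of a random double-stranded 16-mer DNA library in Tris/NaCl/DTT/glycerol buffer, then washed, crosslinked with 0.1% formaldehyde, proximity-ligated (BsaI/T4 ligase, 1 h, 37 °C), PCR-amplified and sequenced on an Illumina NextSeq500. Binding signal is each hexamer's read frequency for a factor divided by its frequency for the tag-only sample.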

The target of another assay is T2, GABPA (Homo sapiens, UniProt Q06546 1-454).
T2 sequence: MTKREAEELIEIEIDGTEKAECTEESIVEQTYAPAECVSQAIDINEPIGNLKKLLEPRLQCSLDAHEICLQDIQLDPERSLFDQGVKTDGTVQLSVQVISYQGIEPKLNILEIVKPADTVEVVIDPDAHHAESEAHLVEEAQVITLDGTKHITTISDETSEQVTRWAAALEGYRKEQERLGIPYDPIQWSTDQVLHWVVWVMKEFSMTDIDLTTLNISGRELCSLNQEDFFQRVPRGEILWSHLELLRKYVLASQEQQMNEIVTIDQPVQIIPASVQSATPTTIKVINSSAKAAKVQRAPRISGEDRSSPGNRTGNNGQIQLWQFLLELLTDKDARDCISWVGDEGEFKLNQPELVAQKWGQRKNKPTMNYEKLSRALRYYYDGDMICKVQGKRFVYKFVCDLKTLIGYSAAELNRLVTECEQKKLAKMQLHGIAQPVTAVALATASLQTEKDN
The essentials: as §1

A further assay has as its target ELF1 (Homo sapiens, UniProt P32519 1-619). The essentials: as §1
The next assay addresses T3, EHF (Homo sapiens, UniProt Q9NZC4 1-300).
T3 sequence: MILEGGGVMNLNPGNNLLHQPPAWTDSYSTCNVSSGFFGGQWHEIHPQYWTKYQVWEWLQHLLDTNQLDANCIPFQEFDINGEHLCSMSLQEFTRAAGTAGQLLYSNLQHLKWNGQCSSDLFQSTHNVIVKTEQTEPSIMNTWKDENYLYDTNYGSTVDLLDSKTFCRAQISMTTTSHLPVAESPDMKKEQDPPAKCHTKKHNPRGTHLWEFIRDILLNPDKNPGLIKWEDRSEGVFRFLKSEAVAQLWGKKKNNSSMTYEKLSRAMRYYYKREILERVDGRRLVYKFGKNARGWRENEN
In outline: as §1

The next assay deals with SPIB (Homo sapiens, UniProt Q01892 1-262). The essentials:
as §1

In a further assay the target is T4, SPIC (Homo sapiens, UniProt Q8N5J4 1-248).
T4 sequence: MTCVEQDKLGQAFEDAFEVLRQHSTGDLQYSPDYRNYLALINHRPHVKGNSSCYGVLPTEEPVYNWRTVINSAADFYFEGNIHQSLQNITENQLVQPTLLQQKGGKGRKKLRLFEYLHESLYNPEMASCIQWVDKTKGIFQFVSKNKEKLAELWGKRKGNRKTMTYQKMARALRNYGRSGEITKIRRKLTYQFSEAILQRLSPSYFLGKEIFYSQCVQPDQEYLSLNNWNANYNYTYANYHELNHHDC
In outline: as §1

Another assay has as its target T5, ELK4 (Homo sapiens, UniProt P28324-2 1-405).
T5 sequence: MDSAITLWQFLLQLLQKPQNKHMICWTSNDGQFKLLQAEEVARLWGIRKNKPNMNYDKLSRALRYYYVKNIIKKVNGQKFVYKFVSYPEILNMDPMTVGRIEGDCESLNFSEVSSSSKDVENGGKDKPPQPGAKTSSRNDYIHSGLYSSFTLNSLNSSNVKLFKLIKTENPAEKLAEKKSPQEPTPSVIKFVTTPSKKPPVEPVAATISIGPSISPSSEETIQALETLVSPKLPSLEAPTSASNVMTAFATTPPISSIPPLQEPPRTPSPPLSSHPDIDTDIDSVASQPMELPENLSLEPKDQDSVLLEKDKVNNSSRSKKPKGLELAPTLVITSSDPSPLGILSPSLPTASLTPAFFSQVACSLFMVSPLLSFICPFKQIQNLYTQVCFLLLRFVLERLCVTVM
In outline:
as §1

Another assay addresses ETV1 (Homo sapiens, UniProt P50549 1-477). The essentials:
as §1

The target in another assay is T6, SPDEF (Homo sapiens, UniProt O95238 1-335).
T6 sequence: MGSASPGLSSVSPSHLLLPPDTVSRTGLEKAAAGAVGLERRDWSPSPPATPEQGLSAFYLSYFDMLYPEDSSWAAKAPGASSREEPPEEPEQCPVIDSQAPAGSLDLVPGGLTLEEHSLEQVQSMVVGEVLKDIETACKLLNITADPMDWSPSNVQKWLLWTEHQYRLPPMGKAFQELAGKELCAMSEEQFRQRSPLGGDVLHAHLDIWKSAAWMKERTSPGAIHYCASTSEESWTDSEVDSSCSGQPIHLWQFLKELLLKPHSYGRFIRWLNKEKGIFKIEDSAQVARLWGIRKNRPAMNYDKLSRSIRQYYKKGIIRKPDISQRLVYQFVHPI
In outline:
as §1

A further assay addresses T7, ETV3 (Homo sapiens, UniProt P41162-2 1-143).
T7 sequence: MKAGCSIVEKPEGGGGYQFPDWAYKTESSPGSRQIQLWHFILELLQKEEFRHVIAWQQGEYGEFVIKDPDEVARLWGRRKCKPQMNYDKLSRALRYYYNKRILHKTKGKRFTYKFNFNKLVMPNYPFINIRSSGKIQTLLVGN
The essentials: as §1

In a further assay the target is ETV6 (Homo sapiens, UniProt P41212 1-452). In outline:
as §1

The target of a further assay is T8, ERG (Homo sapiens, UniProt P11308 1-479).
T8 sequence: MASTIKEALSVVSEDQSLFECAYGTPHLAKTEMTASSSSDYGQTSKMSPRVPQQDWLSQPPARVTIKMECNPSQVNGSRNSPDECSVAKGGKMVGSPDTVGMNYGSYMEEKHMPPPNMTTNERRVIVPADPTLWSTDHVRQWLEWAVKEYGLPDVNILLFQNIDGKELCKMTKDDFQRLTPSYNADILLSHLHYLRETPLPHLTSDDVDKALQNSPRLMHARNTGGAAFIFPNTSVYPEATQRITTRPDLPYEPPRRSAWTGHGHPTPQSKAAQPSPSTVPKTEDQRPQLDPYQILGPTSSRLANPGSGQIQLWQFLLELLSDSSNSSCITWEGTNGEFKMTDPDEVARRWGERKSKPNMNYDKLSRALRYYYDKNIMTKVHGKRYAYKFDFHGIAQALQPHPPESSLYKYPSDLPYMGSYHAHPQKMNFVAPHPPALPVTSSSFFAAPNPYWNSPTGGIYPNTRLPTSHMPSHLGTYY
In outline:
as §1

The next assay concerns the target ELF4 (Homo sapiens, UniProt Q99607 1-663). The essentials: as §1
The target of the next assay is T9, ELF3 (Homo sapiens, UniProt P78545 1-371).
T9 sequence: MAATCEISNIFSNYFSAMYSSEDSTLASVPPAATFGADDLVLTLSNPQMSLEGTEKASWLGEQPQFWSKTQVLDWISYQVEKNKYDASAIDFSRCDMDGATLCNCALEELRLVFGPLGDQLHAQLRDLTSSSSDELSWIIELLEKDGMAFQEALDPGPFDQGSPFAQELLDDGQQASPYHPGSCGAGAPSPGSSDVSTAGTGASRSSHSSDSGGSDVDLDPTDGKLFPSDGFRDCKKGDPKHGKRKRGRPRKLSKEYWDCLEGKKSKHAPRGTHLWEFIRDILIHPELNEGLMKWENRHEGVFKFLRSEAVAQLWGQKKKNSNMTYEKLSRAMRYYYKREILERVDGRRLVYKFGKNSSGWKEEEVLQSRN
In outline: as §1

For a further assay, the target named is T10, ERF (Homo sapiens, UniProt P50548 1-548).
T10 sequence: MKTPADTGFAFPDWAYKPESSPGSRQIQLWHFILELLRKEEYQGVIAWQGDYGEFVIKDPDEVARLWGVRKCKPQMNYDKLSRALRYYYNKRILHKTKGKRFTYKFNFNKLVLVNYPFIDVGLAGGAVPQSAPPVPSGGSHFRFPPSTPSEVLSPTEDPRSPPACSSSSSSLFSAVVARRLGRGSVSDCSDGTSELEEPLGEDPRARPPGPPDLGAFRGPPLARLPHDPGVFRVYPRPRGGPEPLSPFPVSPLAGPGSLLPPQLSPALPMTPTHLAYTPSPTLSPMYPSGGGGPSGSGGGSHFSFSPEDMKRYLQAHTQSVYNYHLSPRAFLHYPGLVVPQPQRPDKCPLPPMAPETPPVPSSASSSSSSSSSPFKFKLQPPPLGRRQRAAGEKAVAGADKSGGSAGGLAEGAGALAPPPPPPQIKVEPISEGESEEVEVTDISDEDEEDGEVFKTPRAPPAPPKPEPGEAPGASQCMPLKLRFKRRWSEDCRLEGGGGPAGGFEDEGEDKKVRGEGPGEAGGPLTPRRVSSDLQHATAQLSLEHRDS
In outline:
as §1

The target of the next assay is T11, ETV3L (Homo sapiens, UniProt Q6ZN32 1-361).
T11 sequence: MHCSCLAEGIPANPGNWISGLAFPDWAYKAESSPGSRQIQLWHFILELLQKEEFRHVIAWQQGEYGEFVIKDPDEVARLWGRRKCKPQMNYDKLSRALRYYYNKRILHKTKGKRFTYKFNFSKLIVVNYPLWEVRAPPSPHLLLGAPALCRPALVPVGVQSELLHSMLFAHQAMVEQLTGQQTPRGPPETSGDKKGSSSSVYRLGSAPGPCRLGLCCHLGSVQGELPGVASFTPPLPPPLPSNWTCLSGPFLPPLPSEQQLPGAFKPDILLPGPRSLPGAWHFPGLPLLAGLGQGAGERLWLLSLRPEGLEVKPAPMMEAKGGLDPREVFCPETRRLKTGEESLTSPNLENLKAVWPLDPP
The essentials: as §1

A further assay addresses T12, ETS2 (Homo sapiens, UniProt P15036 1-469).
T12 sequence: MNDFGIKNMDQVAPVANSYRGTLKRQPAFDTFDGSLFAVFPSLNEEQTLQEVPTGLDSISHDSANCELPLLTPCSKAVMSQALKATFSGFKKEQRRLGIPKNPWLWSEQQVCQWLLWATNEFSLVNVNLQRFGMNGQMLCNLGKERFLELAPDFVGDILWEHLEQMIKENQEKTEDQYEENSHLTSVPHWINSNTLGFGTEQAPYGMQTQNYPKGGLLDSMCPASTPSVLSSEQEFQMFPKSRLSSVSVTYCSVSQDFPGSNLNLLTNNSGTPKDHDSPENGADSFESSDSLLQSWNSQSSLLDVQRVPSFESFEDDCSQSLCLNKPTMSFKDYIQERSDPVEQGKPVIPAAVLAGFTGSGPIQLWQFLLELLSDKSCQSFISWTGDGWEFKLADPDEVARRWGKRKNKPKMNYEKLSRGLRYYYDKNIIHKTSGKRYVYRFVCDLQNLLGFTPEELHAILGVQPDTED
In outline: as §1

Sequence of SPIB (Q01892 whole entry): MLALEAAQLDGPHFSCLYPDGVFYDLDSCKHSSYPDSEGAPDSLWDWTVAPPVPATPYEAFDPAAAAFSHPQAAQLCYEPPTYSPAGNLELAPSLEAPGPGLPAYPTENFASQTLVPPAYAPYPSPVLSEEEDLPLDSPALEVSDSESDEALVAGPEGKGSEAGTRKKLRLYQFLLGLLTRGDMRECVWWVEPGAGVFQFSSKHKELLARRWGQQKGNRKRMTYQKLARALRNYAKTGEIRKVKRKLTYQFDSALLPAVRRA
Sequence of ETV6 (P41212 whole entry): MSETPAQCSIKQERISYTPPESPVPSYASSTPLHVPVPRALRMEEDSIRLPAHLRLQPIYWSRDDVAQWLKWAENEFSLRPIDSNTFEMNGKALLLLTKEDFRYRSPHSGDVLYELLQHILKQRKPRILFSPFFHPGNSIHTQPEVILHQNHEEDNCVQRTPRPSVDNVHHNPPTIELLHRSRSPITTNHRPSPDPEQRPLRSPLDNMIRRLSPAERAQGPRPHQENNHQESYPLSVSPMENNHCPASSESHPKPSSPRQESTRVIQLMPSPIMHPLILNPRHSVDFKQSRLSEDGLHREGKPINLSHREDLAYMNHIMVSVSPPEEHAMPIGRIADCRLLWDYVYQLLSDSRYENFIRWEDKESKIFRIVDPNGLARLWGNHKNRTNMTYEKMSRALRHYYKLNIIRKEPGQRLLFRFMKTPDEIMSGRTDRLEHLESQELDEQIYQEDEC
Sequence of ETV1 (P50549 whole entry): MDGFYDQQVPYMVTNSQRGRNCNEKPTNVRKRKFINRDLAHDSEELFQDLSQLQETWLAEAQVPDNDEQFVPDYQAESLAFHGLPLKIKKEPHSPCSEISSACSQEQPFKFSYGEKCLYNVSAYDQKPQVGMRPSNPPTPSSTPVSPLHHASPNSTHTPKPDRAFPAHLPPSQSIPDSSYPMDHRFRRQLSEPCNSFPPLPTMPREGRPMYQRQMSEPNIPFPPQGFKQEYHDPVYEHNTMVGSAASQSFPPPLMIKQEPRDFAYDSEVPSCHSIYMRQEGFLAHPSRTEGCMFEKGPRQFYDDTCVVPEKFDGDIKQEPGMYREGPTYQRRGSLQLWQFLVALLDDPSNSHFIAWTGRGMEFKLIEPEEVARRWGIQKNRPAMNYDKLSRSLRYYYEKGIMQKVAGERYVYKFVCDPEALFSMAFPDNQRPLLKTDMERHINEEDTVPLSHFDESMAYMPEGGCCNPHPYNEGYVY
Sequence of ELF4 (Q99607 whole entry): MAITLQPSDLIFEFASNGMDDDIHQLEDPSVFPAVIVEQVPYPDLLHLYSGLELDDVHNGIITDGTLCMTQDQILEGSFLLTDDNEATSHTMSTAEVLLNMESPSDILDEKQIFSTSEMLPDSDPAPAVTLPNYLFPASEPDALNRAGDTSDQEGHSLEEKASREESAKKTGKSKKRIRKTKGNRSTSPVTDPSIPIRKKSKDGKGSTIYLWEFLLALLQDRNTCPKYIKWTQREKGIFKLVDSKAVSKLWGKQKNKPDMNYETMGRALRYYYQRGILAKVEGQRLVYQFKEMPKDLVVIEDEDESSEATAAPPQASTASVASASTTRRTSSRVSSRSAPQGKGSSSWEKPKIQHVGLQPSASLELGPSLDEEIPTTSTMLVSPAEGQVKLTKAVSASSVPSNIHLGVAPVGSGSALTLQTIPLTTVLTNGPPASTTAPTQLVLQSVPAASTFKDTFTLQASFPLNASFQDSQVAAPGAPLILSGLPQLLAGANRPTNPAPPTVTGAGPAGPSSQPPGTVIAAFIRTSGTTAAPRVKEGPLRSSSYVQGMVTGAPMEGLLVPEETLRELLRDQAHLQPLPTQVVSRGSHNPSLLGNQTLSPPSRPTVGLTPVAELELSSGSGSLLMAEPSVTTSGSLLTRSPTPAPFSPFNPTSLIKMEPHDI
Sequence of ELF1 (P32519 whole entry): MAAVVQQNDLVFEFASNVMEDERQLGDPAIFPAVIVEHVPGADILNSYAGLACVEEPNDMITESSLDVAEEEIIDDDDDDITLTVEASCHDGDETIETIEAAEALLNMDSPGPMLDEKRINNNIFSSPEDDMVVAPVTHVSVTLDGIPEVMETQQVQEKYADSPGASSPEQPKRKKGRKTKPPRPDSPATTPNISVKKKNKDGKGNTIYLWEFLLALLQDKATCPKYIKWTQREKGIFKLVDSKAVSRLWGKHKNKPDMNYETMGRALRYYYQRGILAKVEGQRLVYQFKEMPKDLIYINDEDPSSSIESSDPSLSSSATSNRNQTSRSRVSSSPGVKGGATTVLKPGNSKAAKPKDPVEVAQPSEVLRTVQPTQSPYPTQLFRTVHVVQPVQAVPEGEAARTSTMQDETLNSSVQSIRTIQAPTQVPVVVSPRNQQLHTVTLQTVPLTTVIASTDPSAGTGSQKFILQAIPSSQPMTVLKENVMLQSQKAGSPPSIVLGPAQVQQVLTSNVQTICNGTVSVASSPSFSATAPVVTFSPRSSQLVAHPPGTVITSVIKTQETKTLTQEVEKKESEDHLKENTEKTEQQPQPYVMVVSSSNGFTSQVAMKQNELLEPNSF

For the sequence TGAATC, the binding signal with ELK1 was 1.01 fold enrichment (6-mer frequency, TF over GST control); with GABPA, 1.05 fold enrichment (6-mer frequency, TF over GST control); in the assay with ELF1, 1 fold enrichment (6-mer frequency, TF over GST control); in the assay with EHF, 1.04 fold enrichment (6-mer frequency, TF over GST control); with SPIB it was 1.04 fold enrichment (6-mer frequency, TF over GST control); with SPIC, 1.01 fold enrichment (6-mer frequency, TF over GST control). Also, the binding signal was 1.03 fold enrichment (6-mer frequency, TF over GST control) in the assay with ELK4; 1.01 fold enrichment (6-mer frequency, TF over GST control) with ETV1; 1.11 fold enrichment (6-mer frequency, TF over GST control) with SPDEF; 1.01 fold enrichment (6-mer frequency, TF over GST control) in the assay with ETV3; 1.01 fold enrichment (6-mer frequency, TF over GST control) with ETV6.
With TGGATA, the binding signal in the assay with ELK1 was 1.05 fold enrichment (6-mer frequency, TF over GST control); in the assay with GABPA it was 1.1 fold enrichment (6-mer frequency, TF over GST control); in the assay with ERG it was 1.08 fold enrichment (6-mer frequency, TF over GST control); with SPIB, 1.12 fold enrichment (6-mer frequency, TF over GST control); with SPIC it was 1.04 fold enrichment (6-mer frequency, TF over GST control); in the assay with ELF4, 1.05 fold enrichment (6-mer frequency, TF over GST control). Further, the binding signal with ELK4 was 1.07 fold enrichment (6-mer frequency, TF over GST control); with ELF3 it was 1.16 fold enrichment (6-mer frequency, TF over GST control); with ETV1, 1.09 fold enrichment (6-mer frequency, TF over GST control); with ERF, 1 fold enrichment (6-mer frequency, TF over GST control); in the assay with ETV3L it was 1.04 fold enrichment (6-mer frequency, TF over GST control); with ETS2 it was 1.06 fold enrichment (6-mer frequency, TF over GST control). For the same sequence, the binding signal in the assay with SPDEF was 1.06 fold enrichment (6-mer frequency, TF over GST control); with ETV3, 1.06 fold enrichment (6-mer frequency, TF over GST control); with ETV6, 1 fold enrichment (6-mer frequency, TF over GST control).
